Assay results as given in PubChem BioAssay (EPA / NIEHS).
Results filed as inconclusive are left out. Active and inactive are the calls of the source. How the source made its calls, unless noted: active means hit-call score of the fitted dose curve at least 0.9, where 1 is the maximum; inconclusive means response in the unintended direction; inactive means score below 0.9.

What was measured:
[1] = ATG_TGFb_CIS: Attagene CIS-FACTORIAL HepG2 Assay for human Transforming Growth Factor (TGF) (AID 2282967; active means hit-call score of the fitted dose curve at least 0.9, where 1 is the maximum; inactive means score below 0.9); conditions: HepG2 Attagene CIS TGFb reporter, mRNA transcription; actives raise or lower the signal
How it was run: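 Transient MRTU transfection of HepG2 (FuGene 6). Dose 24 h. TriZol RNA, oligo(dT) RT, PCR, 6-FAM primer extension, HpaI cut, CE. Bidirectional fit, DMSO = baseline.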

[2] = ATG_VDRE_CIS: Attagene CIS-FACTORIAL HepG2 Assay for human Vitamin D Receptor Element (VDRE) (AID 2282968; active means hit-call score of the fitted dose curve at least 0.9, where 1 is the maximum; inactive means score below 0.9); conditions: HepG2 VDRE cis-reporter transcription, actives raise or lower the signal
How it was run: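 Steps: transfect HepG2 with multiple reporter transcription units; dose chemicals 24 h; isolate RNA; RT-PCR; label with 6-FAM primer extension; HpaI digest; capillary electrophoresis. Curves fitted both directions against DMSO.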

[3] = target: Estrogen receptor (Homo sapiens) (UniProt P03372); assay: ATG_ERa_TRANS: Attagene TRANS-FACTORIAL HepG2 Assay for human Estrogen Receptor alpha (ERa) (AID 2282970); conditions: HepG2 Attagene TRANS ERa GAL4 reporter, mRNA
How it was run: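 Gal4-fusion ERa transactivation, measured as reporter transcript level in transiently transfected HepG2 cells. Exposure 24 h; RT-PCR plus capillary electrophoresis with fluorescence detection.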

[4] = target: X-box-binding protein 1 (Homo sapiens) (UniProt P17861); assay: ATG_Xbp1_CIS: Attagene CIS-FACTORIAL HepG2 Assay for human X-box Binding Protein 1 (XBP1) (AID 2282972; active means hit-call score of the fitted dose curve at least 0.9, where 1 is the maximum; inactive means score below 0.9); conditions: HepG2 XBP1 cis-element reporter, Attagene multiplex; actives raise or lower the signal
How it was run: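 Human hepatoma HepG2, cis-element reporter system, 24 h treatment; mRNA quantified by RT-PCR/CE fluorescence; fit relative to DMSO.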

[5] = ATG_GAL4_TRANS: Attagene TRANS-FACTORIAL HepG2 Assay for GAL4 (Internal Marker) (AID 2282976); conditions: HepG2 Attagene TRANS GAL4 internal marker reporter
How it was run: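 Background-control readout: GAL4-UAS reporter transcript in transiently transfected HepG2 cells after 24 h compound exposure. Measured by RT-PCR, 6-FAM primer extension, HpaI digest and capillary electrophoresis; gain-of-signal fit versus DMSO.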

[6] = target: Oxysterols receptor LXR-beta (Homo sapiens) (UniProt P55055); assay: ATG_LXRb_TRANS: Attagene TRANS-FACTORIAL HepG2 Assay for human Liver X Receptor beta (LXRb) (AID 2282981); conditions: HepG2 Attagene TRANS GAL4-LXRb reporter, mRNA
How it was run: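 Measures induction of a Gal4-driven reporter transcript in HepG2 cells expressing an exogenous LXRb-Gal4 fusion. Cells are exposed to compound for 24 h before RNA isolation and RT-PCR with capillary electrophoresis detection.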

[7] = ATG_M_06_TRANS: Attagene TRANS-FACTORIAL HepG2 Assay for M06 Transcription Factor (Internal Marker) (AID 2282983); conditions: HepG2 Attagene TRANS M06 internal marker reporter
How it was run: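 mRNA levels of a reporter transcript, quantified as FAM fluorescence on capillary electrophoresis, served as readout. HepG2 cells expressing exogenous GAL4-chimera reporter constructs were exposed for 24 h. Gain of signal over DMSO was evaluated.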

[8] = target: Transcriptional activator Myb (Homo sapiens) (UniProt P10242); assay: ATG_Myb_CIS: Attagene CIS-FACTORIAL HepG2 Assay for human Myeloblastosis (Myb) Proto-Oncogene Transcription Factor (AID 2282986; active means hit-call score of the fitted dose curve at least 0.9, where 1 is the maximum; inactive means score below 0.9); conditions: HepG2 Attagene CIS-FACTORIAL Myb reporter transcription; actives raise or lower the signal
How it was run: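 Multiplexed cis-reporter system in HepG2: transient transfection, 24 h treatment, mRNA readout by RT-PCR and capillary electrophoresis. Both increases and decreases are scored versus DMSO negative control.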

[9] = target: Nuclear respiratory factor 1 (Homo sapiens) (UniProt Q16656); assay: ATG_NRF1_CIS: Attagene CIS-FACTORIAL HepG2 Assay for human Nuclear Respiratory Factor 1 (NRF1) Orphan Gene (AID 2282987; active means hit-call score of the fitted dose curve at least 0.9, where 1 is the maximum; inactive means score below 0.9); conditions: HepG2 NRF1 cis-element reporter, Attagene multiplex; actives raise or lower the signal
How it was run: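 Endogenous factor activity was captured via cis-element-driven reporter transcripts in HepG2 cells. Following 24 h chemical treatment, transcripts were quantified by RT-PCR and capillary electrophoresis.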

[10] = target: Glucocorticoid receptor (Homo sapiens) (UniProt P04150); assay: ATG_GR_TRANS: Attagene TRANS-FACTORIAL HepG2 Assay for human Glucocorticoid Receptor (GR) (AID 2282978); conditions: HepG2 Attagene TRANS GR reporter, mRNA transcription;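 further: activators score as hits since higher reporter transcript over DMSO is fitted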
How it was run: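 HepG2 transient transfection, multiple reporter units, GAL4-UAS under NR-GAL4 chimera control. 24 h treatment. Reporter mRNA by RT-PCR/CE fluorescence, DMSO as negative control.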

[11] = target: Hepatocyte nuclear factor 4-alpha (Homo sapiens) (UniProt P41235); assay: ATG_HNF4a_TRANS: Attagene TRANS-FACTORIAL HepG2 Assay for human Hepatocyte Nuclear Factor 4 alpha (HNF4a) (AID 2282982); conditions: HepG2 HNF4a transactivation reporter, mRNA readout
How it was run: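 In this trans-factorial format, a chimeric HNF4a-GAL4 fusion drives a GAL4-UAS reporter in transfected HepG2 liver cells. After 24 h treatment, reporter mRNA induction is measured by RT-PCR with capillary electrophoresis, relative to DMSO.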

[12] = ATG_M_32_TRANS: Attagene TRANS-FACTORIAL HepG2 Assay for M32 Transcription Factor (Internal Marker) (AID 2282984); conditions: HepG2 Attagene TRANS M32 internal marker reporter
How it was run: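 After 24 h dosing of transfected HepG2 cells, total RNA was reverse-transcribed, reporter sequences PCR-amplified, 6-FAM labelled by primer extension and HpaI-digested before capillary electrophoresis. Signal increase over DMSO was fitted.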

[13] = target: Oxysterols receptor LXR-alpha (Homo sapiens) (UniProt Q13133); assay: ATG_LXRa_TRANS: Attagene TRANS-FACTORIAL HepG2 Assay for human Liver X Receptor alpha (LXRa) (AID 2282980); conditions: HepG2 Attagene TRANS reporter, LXRa transactivation
How it was run: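 HepG2 cells transiently transfected with GAL4-UAS reporter units for chimeric NR-Gal4 proteins, exposed to chemicals for 24 h. Reporter mRNA quantified by RT-PCR and capillary electrophoresis; gain of signal fitted relative to DMSO.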

[14] = target: Nuclear receptor subfamily 4 group A member 2 (Homo sapiens) (UniProt P43354); assay: ATG_NURR1_TRANS: Attagene TRANS-FACTORIAL HepG2 Assay for human Nuclear Receptor Related Protein 1 (NURR1) (AID 2282985); conditions: HepG2 Attagene TRANS reporter, mRNA readout
How it was run: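 Chimeric NR-Gal4 fusion activity measured in HepG2 after 24 h treatment. Reporter transcripts detected by RT-PCR and capillary electrophoresis fluorescence; positive-direction curve fitting against DMSO.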

[15] = ATG_M_19_TRANS: Attagene TRANS-FACTORIAL HepG2 Assay for M19 Transcription Factor (Internal Marker) (AID 2282974); conditions: HepG2 Attagene TRANS-FACTORIAL M19 internal marker reporter
How it was run: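 Gain-of-signal in reporter mRNA, relative to DMSO, was scored from capillary electrophoresis fluorescence. HepG2 cells carried transiently transfected multiple reporter transcription units and were incubated with test chemicals for 24 h.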

[16] = target: Bile acid receptor (Homo sapiens) (UniProt Q96RI1); assay: ATG_FXR_TRANS: Attagene TRANS-FACTORIAL HepG2 Assay for Farnesoid X Receptor (FXR) (AID 2282979); conditions: HepG2 Attagene TRANS FXR-GAL4 reporter transcription;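 further: hits raise reporter mRNA above DMSO so AC50 marks FXR activation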
How it was run: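 HepG2 cells were transiently transfected with GAL4-UAS reporters driven by chimeric NR-Gal4 proteins and dosed for 24 h. Reporter mRNA was quantified by RT-PCR, fluorescent labelling, HpaI digestion and capillary electrophoresis, with gain of signal scored versus DMSO.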

[17] = target: Nuclear receptor subfamily 1 group I member 3 (Homo sapiens) (UniProt Q14994); assay: ATG_CAR_TRANS: Attagene TRANS-FACTORIAL HepG2 Assay for human Constitutive Androstane Receptor (CAR) (AID 2282969); conditions: HepG2 Attagene TRANS-FACTORIAL CAR reporter;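 further: activators raise reporter mRNA above DMSO so AC50 marks induction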
How it was run: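 Steps: transient transfection of HepG2 with multiple GAL4-UAS reporter units; 24 h compound incubation; RNA isolation, RT-PCR, 6-FAM primer extension, HpaI digest; capillary electrophoresis. Gain-of-signal relative to DMSO negative control.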

[18] = target: Steroid hormone receptor ERR1 (Homo sapiens) (UniProt P11474); assay: ATG_ERRa_TRANS: Attagene TRANS-FACTORIAL HepG2 Assay for human Estrogen-Related Receptor alpha (ERRa) (AID 2282971); conditions: HepG2 Attagene TRANS reporter, ERRa transactivation
How it was run: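 HepG2 cells transiently transfected with GAL4-UAS reporter units and chimeric NR-Gal4 constructs; after 24 hour compound incubation, reporter mRNA quantified by RT-PCR, fluorescent labelling and capillary electrophoresis, gain of signal versus DMSO.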

[19] = target: Estrogen-related receptor gamma (Homo sapiens) (UniProt P62508); assay: ATG_ERRg_TRANS: Attagene TRANS-FACTORIAL HepG2 Assay for human Estrogen-Related Receptor gamma (ERRg) (AID 2282977); conditions: HepG2 Attagene TRANS reporter, ERRg transactivation;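 further: hits increase reporter signal over DMSO so potencies reflect activators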
How it was run: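 Exogenous NR-Gal4 chimera activity measured as reporter transcript induction after 24 h in transiently transfected HepG2 cells. RNA reverse-transcribed, PCR-amplified, 6-FAM-labelled and resolved by capillary electrophoresis; increase over DMSO baseline.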

Measured: AC50

Sequence of Steroid hormone receptor ERR1 (Homo sapiens) (P11474 whole entry, looked up, the tested form may be a part): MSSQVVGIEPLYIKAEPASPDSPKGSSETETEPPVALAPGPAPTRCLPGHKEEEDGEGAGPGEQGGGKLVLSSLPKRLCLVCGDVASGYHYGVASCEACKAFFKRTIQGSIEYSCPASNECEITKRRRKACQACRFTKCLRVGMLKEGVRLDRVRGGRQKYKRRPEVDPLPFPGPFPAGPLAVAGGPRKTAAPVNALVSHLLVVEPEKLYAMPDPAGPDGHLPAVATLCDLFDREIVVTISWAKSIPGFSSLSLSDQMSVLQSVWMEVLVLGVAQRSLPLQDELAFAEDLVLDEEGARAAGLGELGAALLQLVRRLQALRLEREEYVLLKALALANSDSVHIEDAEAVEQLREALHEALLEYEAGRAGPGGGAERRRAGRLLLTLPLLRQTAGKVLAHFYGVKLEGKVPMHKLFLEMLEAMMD
Sequence of Oxysterols receptor LXR-alpha (Homo sapiens) (Q13133 whole entry, looked up, the tested form may be a part): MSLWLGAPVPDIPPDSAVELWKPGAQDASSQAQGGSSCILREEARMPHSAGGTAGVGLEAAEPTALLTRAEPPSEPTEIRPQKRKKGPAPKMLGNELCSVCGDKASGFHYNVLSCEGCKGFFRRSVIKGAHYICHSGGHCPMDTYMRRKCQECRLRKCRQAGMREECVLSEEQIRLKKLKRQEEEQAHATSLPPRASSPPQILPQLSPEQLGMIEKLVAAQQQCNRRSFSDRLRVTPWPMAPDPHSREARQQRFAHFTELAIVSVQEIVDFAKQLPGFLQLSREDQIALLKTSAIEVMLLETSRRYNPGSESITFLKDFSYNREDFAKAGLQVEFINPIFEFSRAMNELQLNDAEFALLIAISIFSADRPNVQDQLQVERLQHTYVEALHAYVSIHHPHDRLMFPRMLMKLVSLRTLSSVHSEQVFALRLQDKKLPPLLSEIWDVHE
Sequence of Oxysterols receptor LXR-beta (Homo sapiens) (P55055 whole entry, looked up, the tested form may be a part): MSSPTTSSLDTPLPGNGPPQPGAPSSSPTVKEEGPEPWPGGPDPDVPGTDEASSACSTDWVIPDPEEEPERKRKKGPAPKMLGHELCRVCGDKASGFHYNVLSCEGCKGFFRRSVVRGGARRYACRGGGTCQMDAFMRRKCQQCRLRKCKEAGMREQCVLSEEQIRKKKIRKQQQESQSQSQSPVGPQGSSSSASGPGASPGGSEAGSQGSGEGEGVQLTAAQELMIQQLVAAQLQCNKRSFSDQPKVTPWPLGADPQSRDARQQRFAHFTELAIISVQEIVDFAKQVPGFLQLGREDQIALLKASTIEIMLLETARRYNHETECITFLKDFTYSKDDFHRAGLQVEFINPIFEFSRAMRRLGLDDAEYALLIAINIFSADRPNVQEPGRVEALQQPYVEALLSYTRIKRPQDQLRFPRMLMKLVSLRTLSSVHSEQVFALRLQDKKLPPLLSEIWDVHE
Sequence of Estrogen receptor (Homo sapiens) (P03372 whole entry, looked up, the tested form may be a part): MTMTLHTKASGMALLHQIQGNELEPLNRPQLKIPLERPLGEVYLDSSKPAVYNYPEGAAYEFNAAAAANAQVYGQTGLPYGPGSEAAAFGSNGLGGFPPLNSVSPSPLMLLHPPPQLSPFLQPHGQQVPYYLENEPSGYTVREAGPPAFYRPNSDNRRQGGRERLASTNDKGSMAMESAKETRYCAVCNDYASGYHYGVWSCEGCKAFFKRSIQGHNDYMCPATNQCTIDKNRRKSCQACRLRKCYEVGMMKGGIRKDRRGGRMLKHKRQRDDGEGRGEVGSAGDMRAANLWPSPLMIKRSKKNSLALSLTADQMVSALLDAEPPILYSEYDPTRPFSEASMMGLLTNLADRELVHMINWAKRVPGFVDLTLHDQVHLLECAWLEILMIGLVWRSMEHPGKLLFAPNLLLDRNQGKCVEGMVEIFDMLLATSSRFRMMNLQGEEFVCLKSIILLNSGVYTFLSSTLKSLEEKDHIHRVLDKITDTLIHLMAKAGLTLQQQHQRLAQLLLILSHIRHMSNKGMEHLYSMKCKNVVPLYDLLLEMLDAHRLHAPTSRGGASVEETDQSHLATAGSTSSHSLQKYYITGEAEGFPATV
Sequence of Nuclear receptor subfamily 1 group I member 3 (Homo sapiens) (Q14994 whole entry, looked up, the tested form may be a part): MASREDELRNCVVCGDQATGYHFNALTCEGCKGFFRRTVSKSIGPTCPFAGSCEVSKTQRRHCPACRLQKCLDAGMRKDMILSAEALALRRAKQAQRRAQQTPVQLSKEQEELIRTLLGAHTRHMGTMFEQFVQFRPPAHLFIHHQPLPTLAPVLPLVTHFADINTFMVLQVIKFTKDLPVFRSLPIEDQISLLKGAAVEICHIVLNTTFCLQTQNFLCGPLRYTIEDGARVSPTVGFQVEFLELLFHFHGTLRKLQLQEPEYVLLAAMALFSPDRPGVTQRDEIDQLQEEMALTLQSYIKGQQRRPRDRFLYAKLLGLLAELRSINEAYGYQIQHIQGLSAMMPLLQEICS
Sequence of Glucocorticoid receptor (Homo sapiens) (P04150 whole entry, looked up, the tested form may be a part): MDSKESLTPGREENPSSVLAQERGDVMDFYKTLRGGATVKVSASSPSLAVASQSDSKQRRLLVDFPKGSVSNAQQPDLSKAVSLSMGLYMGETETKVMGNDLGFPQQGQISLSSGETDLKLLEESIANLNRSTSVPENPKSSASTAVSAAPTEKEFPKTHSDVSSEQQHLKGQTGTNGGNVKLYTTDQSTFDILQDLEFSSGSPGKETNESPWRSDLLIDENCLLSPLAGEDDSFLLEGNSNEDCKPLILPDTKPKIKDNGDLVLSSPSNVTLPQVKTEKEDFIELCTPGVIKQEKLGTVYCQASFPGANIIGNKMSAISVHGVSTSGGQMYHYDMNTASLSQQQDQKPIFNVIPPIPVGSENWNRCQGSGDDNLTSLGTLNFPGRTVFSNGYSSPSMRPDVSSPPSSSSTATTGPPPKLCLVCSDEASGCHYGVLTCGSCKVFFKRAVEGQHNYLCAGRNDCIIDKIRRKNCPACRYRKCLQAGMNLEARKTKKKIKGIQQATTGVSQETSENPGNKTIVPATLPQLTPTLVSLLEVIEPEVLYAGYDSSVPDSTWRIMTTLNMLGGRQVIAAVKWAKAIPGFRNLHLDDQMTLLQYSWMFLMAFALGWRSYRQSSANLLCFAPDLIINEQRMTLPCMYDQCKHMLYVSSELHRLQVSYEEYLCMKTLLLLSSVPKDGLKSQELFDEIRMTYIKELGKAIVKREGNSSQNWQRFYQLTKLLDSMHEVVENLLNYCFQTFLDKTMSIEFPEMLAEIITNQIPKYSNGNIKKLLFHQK
Sequence of Nuclear respiratory factor 1 (Homo sapiens) (Q16656 whole entry, looked up): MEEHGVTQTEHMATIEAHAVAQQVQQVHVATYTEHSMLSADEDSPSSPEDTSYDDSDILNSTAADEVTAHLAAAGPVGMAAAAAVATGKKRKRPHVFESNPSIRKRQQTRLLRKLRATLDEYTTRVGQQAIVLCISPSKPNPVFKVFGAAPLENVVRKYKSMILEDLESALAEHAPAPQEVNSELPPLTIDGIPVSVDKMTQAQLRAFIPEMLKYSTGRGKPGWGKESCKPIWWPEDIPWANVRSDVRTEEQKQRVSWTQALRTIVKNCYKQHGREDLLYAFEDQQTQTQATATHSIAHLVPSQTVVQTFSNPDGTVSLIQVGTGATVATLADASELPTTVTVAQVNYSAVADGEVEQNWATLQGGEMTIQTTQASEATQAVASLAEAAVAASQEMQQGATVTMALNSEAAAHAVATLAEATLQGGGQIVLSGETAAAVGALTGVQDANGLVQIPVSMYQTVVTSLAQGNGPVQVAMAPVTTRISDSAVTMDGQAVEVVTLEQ
Sequence of Transcriptional activator Myb (Homo sapiens) (P10242 whole entry, looked up): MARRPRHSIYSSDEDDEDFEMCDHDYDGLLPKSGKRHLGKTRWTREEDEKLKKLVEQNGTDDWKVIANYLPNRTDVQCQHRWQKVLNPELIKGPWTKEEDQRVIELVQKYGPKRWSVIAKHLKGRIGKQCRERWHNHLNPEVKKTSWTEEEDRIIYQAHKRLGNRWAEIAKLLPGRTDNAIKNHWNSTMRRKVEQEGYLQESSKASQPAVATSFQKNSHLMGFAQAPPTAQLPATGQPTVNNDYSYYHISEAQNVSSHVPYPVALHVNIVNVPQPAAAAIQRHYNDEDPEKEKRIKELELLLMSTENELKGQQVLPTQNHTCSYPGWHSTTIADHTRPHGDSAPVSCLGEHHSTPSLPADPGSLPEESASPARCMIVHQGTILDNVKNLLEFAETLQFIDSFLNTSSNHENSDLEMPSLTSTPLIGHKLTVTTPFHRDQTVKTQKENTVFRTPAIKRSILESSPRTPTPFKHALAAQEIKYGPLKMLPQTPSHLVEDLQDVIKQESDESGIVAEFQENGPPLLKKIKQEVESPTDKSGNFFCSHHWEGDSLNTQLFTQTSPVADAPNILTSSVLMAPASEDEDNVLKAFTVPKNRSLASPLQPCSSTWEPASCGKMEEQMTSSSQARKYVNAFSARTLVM
Sequence of Nuclear receptor subfamily 4 group A member 2 (Homo sapiens) (P43354 whole entry, looked up, the tested form may be a part): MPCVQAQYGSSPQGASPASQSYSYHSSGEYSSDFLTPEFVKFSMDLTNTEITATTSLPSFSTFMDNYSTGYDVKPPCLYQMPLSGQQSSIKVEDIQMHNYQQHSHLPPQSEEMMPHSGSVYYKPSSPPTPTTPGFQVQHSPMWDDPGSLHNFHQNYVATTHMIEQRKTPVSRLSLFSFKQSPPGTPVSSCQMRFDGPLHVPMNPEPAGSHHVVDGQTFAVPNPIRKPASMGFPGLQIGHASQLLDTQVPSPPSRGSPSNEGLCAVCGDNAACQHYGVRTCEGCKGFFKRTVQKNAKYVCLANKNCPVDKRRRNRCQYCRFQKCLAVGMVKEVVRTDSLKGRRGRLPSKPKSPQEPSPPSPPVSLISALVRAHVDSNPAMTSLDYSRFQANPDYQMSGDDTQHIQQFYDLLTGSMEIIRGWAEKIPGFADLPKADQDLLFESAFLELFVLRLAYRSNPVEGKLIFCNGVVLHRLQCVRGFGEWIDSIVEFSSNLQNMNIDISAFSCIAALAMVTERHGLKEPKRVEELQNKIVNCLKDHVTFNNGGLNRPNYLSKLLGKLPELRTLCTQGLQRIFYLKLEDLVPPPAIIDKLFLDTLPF

c1ccc(CNCc2ccccc2)cc1
inactive: [1] | [2] | [3] | [4] | [5] | [6] | [7] | [8] | [9]

CCCCCCCC[N+](C)(CCCCCCCC)CCCCCCCC
inactive: [1] | [3] | [4] | [10] | [11] | [12] | [8] | [9]

CCOC(=O)c1ccccc1C(=C1C=C(Br)C(=O)C(Br)=C1)c1cc(Br)c(O)c(Br)c1
inactive: [1] | [3] | [11] | [7] | [12] | [8] | [9]
active: [2] 25.9 µM | [4] 34.4 µM

S=C(NC1CCCCC1)NC1CCCCC1
inactive: [1] | [2] | [3] | [4] | [13] | [11] | [12] | [14] | [8] | [9]

CC1=NN(c2cc(S(=O)(=O)O)ccc2Cl)C(=O)C1N=Nc1ccccc1 (configuration not stated)
not listed: [1] | [3] | [13] | [14] | [17] | [18] | [19]
inactive: all other assays above

CC(=O)Nc1ccc2c(c1)Cc1cc(NC(C)=O)ccc1-2
inactive: [1] | [2] | [17] | [4] | [10] | [11] | [7] | [14] | [8] | [9]

CN1C(=O)N(C)C(O)C1O (configuration not stated)
inactive: [1] | [2] | [17] | [3] | [4] | [5] | [11] | [8] | [9]

C=C(C)C(=O)OCC(C)C
not listed: [6] | [7] | [10] | [12] | [13] | [17] | [18] | [19]
inactive: all other assays above

CCO[Si](CCCN=C=O)(OCC)OCC
not listed: [3] | [10] | [16] | [18] | [19]
inactive: all other assays above

CC(=O)OCc1ccco1
not listed: [6] | [10] | [11] | [14] | [15] | [16]
inactive: all other assays above

C=C(C)CCO
active: [1] 0.316 µM
not listed: [11] | [15] | [16] | [17] | [18] | [19]
inactive: all other assays above

O=C(Oc1ccccc1)c1ccc2ccccc2c1O
active: [1] 49 µM | [2] 26.4 µM | [4] 38.6 µM
not listed: [5] | [13] | [15] | [16] | [19]
inactive: all other assays above

CC1(C)O[C@@H]2C[C@H]3[C@@H]4C[C@H](F)C5=CC(=O)CC[C@]5(C)[C@H]4[C@@H](O)C[C@]3(C)[C@]2(C(=O)CO)O1
active: [10] 0.0728 µM
not listed: [5] | [11] | [15] | [16] | [17] | [18] | [19]
inactive: all other assays above

CC1=NC(C)OC1C (configuration not stated)
active: [2] 9.63 µM
not listed: [3] | [7] | [13] | [16] | [17] | [18] | [19]
inactive: all other assays above

CC(C)(C)C(=O)C=Cc1ccc(Cl)cc1
active: [2] 26.3 µM | [17] 24.8 µM | [3] 26.1 µM | [4] 66.4 µM | [13] 26.1 µM
not listed: [5] | [7] | [10] | [11] | [19]
inactive: all other assays above

CCCCCC/C=C\CCCCCCCC(=O)O
not listed: [3] | [6] | [12] | [13] | [15] | [17] | [18] | [19]
inactive: all other assays above

O=c1c2ccccc2oc2ccccc12
active: [3] 27.8 µM
inactive: [1] | [2] | [17] | [4] | [15] | [5] | [10] | [11] | [8] | [9]

O=CN1CCCCC1
not listed: [7] | [10] | [11] | [13] | [16] | [18] | [19]
inactive: all other assays above

[Cl][Bi]([Cl])([c]1ccccc1)([c]1ccccc1)[c]1ccccc1
active: [3] 2.74 µM | [4] 6.04 µM
inactive: [2] | [17] | [15] | [6] | [11] | [12] | [14] | [8] | [9]

CCN(CCC#N)c1ccc(N=Nc2c(Cl)cc([N+](=O)[O-])cc2Cl)cc1
active: [3] 4.92 µM
not listed: [1] | [2] | [5] | [12] | [15] | [17] | [18]
inactive: all other assays above
